Assay outcomes from PubChem.
Only some compounds are listed: those with a hit (about 18% of all), similar ones and a draw of the others.
TDP1 cell noCPT – qHTS for Inhibitors of human tyrosyl-DNA phosphodiesterase 1 (TDP1): qHTS in cells in absence of CPT | DT40 Tdp1-/- hTDP1 cells, no CPT, ATP luminescence, 48 h | Potency, µM (highest dose often 46.2 µM), hits mostly inhibitors | 420,000 tested, 15% active | AID 686978, 2013; also: nearly all actives have a fitted effect of over 55% in size
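Seeded 400 DT40-hTDP1 cells/well (vehicle DMSO, no 20 nM CPT); pinned compounds; ≥48 hr at 37 °C; CellTiter-Glo luminescence as viability measure.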
TDP1 block – blocks human tyrosyl-DNA phosphodiesterase 1; AID 485290; 350,000 tested, 0.28% active; Potency, µM (highest dose often 130 µM), usual class: inhibitors; Q9NUW8; recombinant TDP1, AlphaScreen DNA substrate cleavage; also: nearly all actives have a fitted effect of over 40% in size
Target sequence (Q9NUW8 whole entry, looked up): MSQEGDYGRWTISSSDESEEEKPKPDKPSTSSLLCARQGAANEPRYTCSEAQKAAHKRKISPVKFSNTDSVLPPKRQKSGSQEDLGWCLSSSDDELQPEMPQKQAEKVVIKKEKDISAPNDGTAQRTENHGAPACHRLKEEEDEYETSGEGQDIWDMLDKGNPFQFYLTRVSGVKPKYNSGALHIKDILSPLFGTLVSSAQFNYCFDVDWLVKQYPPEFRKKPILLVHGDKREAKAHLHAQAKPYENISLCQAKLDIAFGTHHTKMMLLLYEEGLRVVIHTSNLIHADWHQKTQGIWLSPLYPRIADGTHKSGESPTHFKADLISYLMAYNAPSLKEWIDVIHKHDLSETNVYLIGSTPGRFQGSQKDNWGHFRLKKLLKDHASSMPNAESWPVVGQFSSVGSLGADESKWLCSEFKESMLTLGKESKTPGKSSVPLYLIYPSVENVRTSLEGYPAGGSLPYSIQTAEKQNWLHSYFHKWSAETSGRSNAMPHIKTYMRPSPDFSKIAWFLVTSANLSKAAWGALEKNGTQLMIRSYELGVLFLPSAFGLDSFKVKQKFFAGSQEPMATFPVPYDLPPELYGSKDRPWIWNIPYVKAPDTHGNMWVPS
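E. coli-derived human Tdp1, 1 nM final. Cpd preinc 15 min RT; substrate 15 nM final, 5 min RT; AS bead mix 10 ug/ml final, 10 min RT. Signal loss = tyrosine-FITC cleavage. No-enzyme wells = max signal.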
DT40 TDP1 CPT – growth inhibition of DT40 Tdp1-/-;hTDP1 cells with camptothecin (screen for TDP1 inhibitors). chicken DT40 Tdp1-/-;hTDP1 cells + 20 nM CPT, ATP luminescence, 48 h. Potency, µM (titrated, usually from 46.2 µM), most hits filed as inhibitors. 420,000 tested, 12% active. AID 686979; also: nearly all actives have a fitted effect of over 55% in size
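Chicken DT40 Tdp1-/- cells stably complemented with human TDP1 were seeded at 400 cells/well in medium containing 20 nM camptothecin, exposed to pin-transferred compounds, and grown at 37 °C for at least 48 hr. Viability was read as ATP luminescence.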
IL1B secr inh – inhibitors of inflammasome signaling (IL-1 beta secretion); THP-1 LPS/ATP IL-1B secretion, AlphaLISA, 16 h; hits give low values; 360,000 tested, 4.7% active; activity change, % at 57.5 µM; in the data active = activity change below about -50%; inconclusive = mostly about -30% to -49%
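Secreted IL-1B measured by AlphaLISA bead assay after 16 h compound exposure of THP-1 cells; compounds (final up to 57.5 uM) added 1 h before LPS (250 ng/mL) and ATP (1.25 mM) stimulation; lower signal means less secretion.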
HepG2 tox – kills HepG2 cells in TGF-b inhibitor counter-screen. Potency, µM (doses to about 46.1 µM), most hits filed as cytotoxic. HepG2 CAGA-GFP viability, ATP luminescence, 18 h. 410,000 tested, 0.76% active
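HepG2 CAGA-GFP cells (1000/well, DMEM with 1% FBS) received compound, then TGF-beta at 500 pg/mL final, and were incubated 18 hours at 37 degrees C. Viability was read by CellTiter-Glo luminescence. Media-only wells were set as complete cell-killing and DMSO as no toxicity.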
TGFb inhibitor – blocks TGF-b signaling. HepG2 CAGA-GFP TGF-b/SMAD3 reporter, GFP fluorescence, 18 h; TGF-beta stimulated, 500 pg/mL final. Potency, µM (titrated, usually from 46.1 µM), usual class: inhibitors. 410,000 tested, 1.2% active; also: nearly all actives have a fitted effect of over 65% in size
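HEPG2 CAGA-GFP, 1000 cells/well; 2 h settle, 37 C; cpd via pin tool; TGF-b 500 pg/mL final; 18 h, 37 C; GFP imaging ex488/em500-530; %Activity normalised to -TGF-b and +DMSO controls; CRC fit, curve class.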
Large screens that a line does not name were inactive. Unless noted, calls follow the shape of the dose curve; as a rule, active = well fitted curve in the direction sought with a large enough effect; inconclusive = small, poorly fitted or top-dose-only effect, or another doubt; inactive = no such curve, though single readings can be large; an effect the other way counts as inactive or inconclusive.

CCCCOP(=O)(OCCCC)C1(NS(=O)(=O)c2ccccc2)C=CC(=O)c2ccccc21 (stereo not given)	TDP1 cell noCPT 23.1µM, DT40 TDP1 CPT 16.4µM, TGFb inhibitor inconclusive
CCc1nnc2sc(-c3cc(-c4ccccc4)nc4ccccc34)nn12	TDP1 cell noCPT inconclusive, DT40 TDP1 CPT 35µM
CC(Sc1ncn[nH]1)C(=O)NCc1ccccc1 (stereo not given)	none
CCOc1ccc(C(=O)/C=C/Nc2ccc(S(=O)(=O)N=C(N)N)cc2)cc1	DT40 TDP1 CPT inconclusive, TGFb inhibitor 20µM
CCOc1ccc2ccccc2c1CNCCc1ccc(S(N)(=O)=O)cc1	TDP1 cell noCPT inconclusive, TGFb inhibitor inconclusive (no result: TDP1 block)
CC(C)(C)c1ccc(C(=O)C=[N+]=[N-])cc1	TDP1 cell noCPT 15µM, DT40 TDP1 CPT 26µM
COc1cc2ccnc(C=O)c2cc1OC	TDP1 cell noCPT 2.6µM, DT40 TDP1 CPT 4.6µM (no result: TDP1 block)
Cc1ccc(OS(=O)(=O)c2ccccc2)c(/C=N/N=C2\NC(=O)C(C)S2)c1 (stereo not given)	TDP1 cell noCPT 18µM, DT40 TDP1 CPT inconclusive
CC(C)CNC(=O)c1cc([N+](=O)[O-])ccc1N1CCOCC1	none
O=C(O)c1cccc2c1C(=O)c1ccc(-c3ccc(F)cc3F)cc1S2(=O)=O	none
Nc1c(-c2ccc(Cl)cc2)cnn1-c1ccccc1	none (no result: TDP1 block)
CC(=O)C[C@H]1c2cc(F)ccc2S(=O)(=O)N1c1ccc(N(C)C)cc1	TDP1 cell noCPT 13µM, DT40 TDP1 CPT 15µM (no result: TDP1 block)
CC(=O)/C(=C/c1ccc(N(C)C)cc1)C(=O)c1ccccc1	TDP1 cell noCPT inconclusive, DT40 TDP1 CPT inconclusive
CN1CCN(CC(O)COC(c2ccc(Cl)cc2)c2ccc(Cl)cc2)CC1 (stereo not given)	TDP1 cell noCPT inconclusive, DT40 TDP1 CPT inconclusive, HepG2 tox 10µM, TGFb inhibitor inconclusive (no result: TDP1 block)
Cc1ccc(-c2ccnc(-n3ncc(C(=O)N(C)CC4CCCN(C)C4)c3C)n2)o1 (stereo not given)	none (no result: TDP1 block, IL1B secr inh, HepG2 tox, TGFb inhibitor)
O=c1c2ccccc2nc(SCc2nc(-c3ccccc3)no2)n1-c1ccc(F)cc1	none
O=C(CSc1nc(-c2ccco2)cc(C(F)(F)F)n1)N1CCN(c2cccc(Cl)c2)CC1	TDP1 cell noCPT 23µM, DT40 TDP1 CPT inconclusive
Cc1ccc(C(O)c2ncc(-c3ccc4ccccc4c3)[nH]2)cc1F (stereo not given)	TDP1 cell noCPT 18µM, DT40 TDP1 CPT 29µM (no result: TDP1 block)
CC(C)C[C@H](NC(=O)N1CC(=O)Nc2ccccc21)C(=O)N1CCC(C(=O)O)CC1	none
COCC(C)n1c(C)cc(C(=O)COc2ccc(S(=O)(=O)N3CCOCC3)cc2Cl)c1C (stereo not given)	TDP1 cell noCPT inconclusive, DT40 TDP1 CPT 20.6µM
Cc1ccccc1NC(=O)c1ccc(Cl)c(S(=O)(=O)N2CCCCCC2)c1	TDP1 cell noCPT 16µM, DT40 TDP1 CPT inconclusive, TGFb inhibitor inconclusive (no result: IL1B secr inh)
COc1cc2ccnc(Cc3cccc(OC)c3OC)c2cc1OC	TDP1 cell noCPT 13µM, DT40 TDP1 CPT inconclusive
O=C(c1ccc(Br)cc1)c1sc(N2CCOCC2)nc1-c1ccccc1	TDP1 cell noCPT 21µM, DT40 TDP1 CPT inconclusive
CC1(C)Cc2c(cnn2-c2ccc(F)cc2)C(NC(=O)C2=CC(=O)CC(C)(C)O2)C1 (stereo not given)	TDP1 cell noCPT inconclusive, DT40 TDP1 CPT inconclusive (no result: TDP1 block)
CCC(C)OC(=O)C1=C(C)NC(=O)CC1c1ccccc1OC (stereo not given)	TDP1 cell noCPT 10µM, DT40 TDP1 CPT 8.2µM
Cc1ccc(S(=O)(=O)N2CCOCC2)cc1C(=O)Nc1cc(Cl)ccc1N1CCOCC1	TDP1 cell noCPT inconclusive, DT40 TDP1 CPT 23µM
Cc1ccccc1SCC(=O)Nc1cc(S(=O)(=O)N2CCOCC2)ccc1N1CCOCC1	TDP1 cell noCPT inconclusive, DT40 TDP1 CPT 16µM (no result: TDP1 block)
